High-throughput results: PubChem, National Center for Advancing Translational Sciences (NCATS)
Compounds with a hit are over-represented: about 5.3% of the library has one in this group of screens.
Six1-Eya2 blk: inhibitors of human Six1/Eya2 interaction; 360,000 compounds, 0.56% hits; AID 651725; Q15475+O00167; AlphaScreen GST-Six1/His-Eya2 binding, biochemical; hits give low values; activity change, % (test concentration not listed); in the data active = activity change below about -65%; inconclusive = mostly about -30% to -63%; note: % is set by controls: 0 for no effect and ±100 for the full control effect
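Compounds are tested against tagged Six1 and Eya2 proteins bridged by glutathione donor and nickel acceptor beads; after a one-hour incubation at 37 °C without light, AlphaScreen emission is recorded.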
JMJD2A Tudor inh: blocks the human JMJD2A Tudor domain. AlphaScreen JMJD2A-Tudor / H3K4me3 peptide binding. O75164. AID 504339. Potency, µM (highest dose often 114 µM), for the others: at the highest dose activity change, negative = inhibition, hits mostly inhibitors. 390,000 compounds, 4.4% hits; note: potency is the fitted concentration of half-maximal effect; % is set by controls: 0 for no effect and ±100 for the full control effect; nearly all actives have a fitted effect of over 50% in size
TDP1 block: inhibitors of human tyrosyl-DNA phosphodiesterase TDP1 | Q9NUW8 | recombinant TDP1, AlphaScreen DNA substrate cleavage | Potency, µM (series often up to 130 µM), for inactives: at the highest dose activity change, negative = inhibition, usual class: inhibitors | 350,000 compounds, 0.28% hits; note: potency is the fitted concentration of half-maximal effect; % is set by controls: 0 for no effect and ±100 for the full control effect; nearly all actives have a fitted effect of over 40% in size
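Recombinant E. coli-expressed Tdp1 (1 nM) preincubated with compound 15 min at RT, then 5'-biotin/3'-phosphotyrosine-FITC DNA substrate (15 nM) added for 5 min. AlphaScreen beads (10 ug/ml) added, 10 min RT; tyrosine-FITC cleavage read as signal loss.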
CtBP-E1A inh: inhibitors of CtBP/E1A interaction | AlphaScreen GST-E1A/His-CtBP binding, 1536-well; hits give low values | activity change, % (test concentration not listed) | 340,000 compounds, 0.49% hits | AID 651724; in the data active = activity change below about -65%; inconclusive = mostly about -30% to -63%; note: % is set by controls: 0 for no effect and ±100 for the full control effect
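AlphaScreen with 125 nM GST-E1A and 125 nM His-CtBP (5X stocks) in Tris pH 8.0, 300 mM NaCl, BSA, Tween 20, TCEP. Compounds preincubated 2 h at 37 deg C, then glutathione donor/nickel acceptor beads added for 1 h at 37 deg C in dark.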
BAZ2B block: BAZ2B (human) inhibition; Q9UIF8; AlphaScreen BAZ2B-H3K14Ac peptide displacement; Potency, µM (titrated, usually from 114 µM), without a hit: at the highest dose activity change, negative = inhibition, actives largely listed as inhibitors; 360,000 compounds, 4.4% hits; AID 504333; note: potency is the fitted concentration of half-maximal effect; % is set by controls: 0 for no effect and ±100 for the full control effect; nearly all actives have a fitted effect of over 60% in size
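BAZ2B (50 nM) with biotin-H3(5-23)K14Ac peptide (50 nM) in PBS pH 7.4, 0.01% Tween-20, preformed 30 min, then compound 30 min at room temperature; top concentration 110uM. AlphaScreen streptavidin donor/nickel chelate acceptor beads (10 ug/mL final), 20 min dark, signal read.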
HP1b chromo inh: HP1-beta chromodomain-methylated histone interaction inhibition | P83916 | AlphaScreen HP1-beta / biotin-H3K9me3 peptide binding | Potency, µM (highest dose often 114 µM), without a hit: top-dose activity change, negative = inhibition, most hits filed as inhibitors | 390,000 compounds, 0.56% hits | AID 540317; note: potency is the fitted concentration of half-maximal effect; nearly all actives have a fitted effect of over 70% in size
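Compound inhibition of the preformed complex between 50 nM HP1-beta and 50 nM biotinylated H3K9me3 peptide was read by AlphaScreen. Buffer was PBS pH 7.4 with 0.01% Tween-20. Incubations ran 30 min at room temperature, with 10 ug/mL donor/acceptor beads.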
An asterisk follows results filed as active; ? = inconclusive; . = not tested or not shown; [ ] = another dose, or the depositor's remark. Unless noted, calls come from the whole dose curve; as a rule, active = well fitted inhibition curve with a large enough effect; inconclusive = small, poorly fitted or top-dose-only effect; inactive = no such curve, though single readings can be large or run the other way.

SMILES | Six1-Eya2 blk | JMJD2A Tudor inh | TDP1 block | CtBP-E1A inh | BAZ2B block | HP1b chromo inh
Cc1ccc(-n2c(O)c(/C=N/Nc3ccc(S(=O)(=O)N4CCOCC4)cc3[N+](=O)[O-])c3ccccc3c2=O)c(C)c1 | ? | 28µM* | 11% | ? | 13µM* | 4µM*
COc1ccc(N2CC(c3nc(-c4ccccc4C)no3)CC2=O)cc1Cl (stereo unspecified) | . | 6% | 6% | . | 7% | 70%
CCOc1ccc2c(c1)-c1c(ssc1=S)C(C)(C)N2C | ? | 11µM* | 14% | -71* | 10µM* | 2µM*
COc1cccc(C2CC(=O)Nc3c2c(=O)n(C)c2ncnn32)c1OC (stereo unspecified) | . | -3% | 6% | . | -32% | 6%
CCOc1cc(CNCCc2ccc(S(N)(=O)=O)cc2)ccc1OCC(=O)NC1CCCCC1 | ? | -17% | 6% | -4 | 0% | 19%
Clc1ccc(/C=N/N2CCN(Cc3ccccc3)CC2)cc1 | -20 | 56µM* | . | . | 45µM* | ?
Cc1ccc2ncc(C(=O)NCc3ccccc3Cl)c(=O)n2c1 | . | -1% | -2% | . | 7% | 25%
Cc1ccc(C(=O)C2=C(O)C(=O)N(Cc3cccnc3)C2c2ccc(OC(C)C)cc2)o1 (stereo unspecified) | 0 | ? | 3% | 0 | ? | 21%
COc1cccc2cc(C(=O)C3=C(O)C(=O)N(Cc4ccco4)C3c3cccnc3)oc12 (stereo unspecified) | 0 | 79µM* | 0% | 2 | -6% | 10%
COc1ccc(C(C)C)cc1S(=O)(=O)NCCc1c(C)[nH]c2ccc(C)cc12 | . | 50µM* | 14% | . | ? | 10%
COCCn1c(SCCN2CCCCC2)nc2ccccc2c1=O | 3 | 2.2µM* | -4% | -4 | ? | ?
Cc1cc2c(=O)cc(-c3ccccc3)oc2c(C(=O)O)c1C | -12 | . | . | 2 | . | .
COc1ccccc1C(=O)N1CCN(Cc2c[nH]c3ccccc23)CC1 | 4 | 18µM* | . | 2 | 50µM* | ?
Cc1sc2c(c1C)c(=O)n(-c1cccc(C(F)(F)F)c1)c(=O)n2Cc1ccccc1C#N | . | -14% | -2% | . | 33% | 50%
CCCOc1ccc(-c2cc(C(F)(F)F)c(C#N)c(SCCC(=O)O)n2)cc1 | . | 79µM* | . | . | ? | -17%
O=C1c2ccccc2-c2c1cccc2C(=O)N1CCCCCC1 | -14 | -10% | 4% | -7 | -18% | 31%
CCN(CC)c1ccc(/C=N/NC(=O)c2cccc(S(=O)(=O)N3CCOCC3)c2)c(O)c1 | ? | -34% | 2% | ? | 1% | -1%
CCOc1ccc(-c2nc(C#N)c(N3CCN(C)CC3)o2)cc1 | -23 | -25% | 5% | -25 | -31% | -12%
CC(C)/C(=N\NS(=O)(=O)c1ccc(Br)cc1)c1cccs1 | 17 | 50µM* | 0% | 6 | -23% | -7%
CCCN(C(=O)c1cc2c(s1)-c1ccccc1SC2)c1ccccc1F | . | 86% | -10% | . | 63% | 125%
Cc1ccc(OCC(=O)N(Cc2ccc(N(C)C)cc2)C2CCS(=O)(=O)C2)cc1C (stereo unspecified) | 5 | ? | -1% | -9 | 45µM* | ?
CC1=NN(C(N)=S)C(=O)C1N=Nc1ccc(Cl)cc1 (stereo unspecified) | -16 | ? | 7% | 4 | -6% | ?
COc1cc2oc(=O)c(CC(=O)N3CCCCC3)c(C)c2cc1OC | . | -12% | 0% | . | -12% | 22%
CCCOP(=O)(c1ccc(N(C)C)cc1)C(O)c1ccc(N(C)C)cc1 (stereo unspecified) | 2 | 8.9µM* | . | -10 | -23% | 24%
C/C(=N\N=C1\NC(=O)C(Cc2ccccc2)S1)c1ccccc1 (stereo unspecified) | 0 | 63µM* | 2% | . | ? | ?
SMILES | Six1-Eya2 blk | JMJD2A Tudor inh | TDP1 block | CtBP-E1A inh | BAZ2B block | HP1b chromo inh
CCCN1C(C(=O)c2ccccc2)=C(OC(=O)COc2ccccc2)c2ccccc2S1(=O)=O | . | ? | 10% | . | -26% | -13%
COc1ccc(N(CC(=O)NCc2ccc(F)cc2)C(=O)CCC(=O)Nc2ccccn2)cc1 | -4 | 0% | 14% | -11 | 10% | 18%
O=C(CSc1nc2cc(Cl)ccc2s1)c1ccco1 | 6 | 29% | -6% | 12 | 44% | 56%
CN1\C(=C/C=C/C=C/C=[N+](C)C)C(C)(C)c2ccccc21 | ? | 50µM* | 10% | . | 11µM* | ?
Fc1ccccc1C1c2[nH]c3ccccc3c2CCN1Cc1cccn1-c1ncccn1 (stereo unspecified) | -20 | ? | . | -22 | 32µM* | ?
COc1ccccc1NS(=O)(=O)c1cc(NC(C)=O)ccc1N1CCCCC1 | -19 | 79µM* | 3% | 1 | . | ?
S=c1[nH]nc(-c2cccnc2)n1C1CCCCC1 | 12 | 5µM* | 0% | -2 | 4% | 26%
O=C(NCCc1ccccc1)c1ccc2c(=O)[nH]c3c(C(=O)NCC4CCCO4)sc(=S)n3c2c1 (stereo unspecified) | -10 | 45µM* | 10% | 0 | 35µM* | ?
COc1ccc(NC(=O)NC2CCCc3ccccc32)c(OC)c1 (stereo unspecified) | -5 | -13% | 6%[56.1 µM] | -11 | -19% | 23%
CC(C)c1ccc(OCC(=O)NNC(=S)NC(=O)C2CC2)cc1 | -28 | -25% | 3% | 0 | -1% | 3%
Cc1c(C)n(CCC(=O)O)c2ccccc12 | -1 | -13% | 0% | 4 | -35% | 24%
CCOC(=O)c1c(NC(C)=O)c2c3c(sc2n1Cc1nc(-c2ccccc2C)oc1C)CCCC3 | . | -2% | 4% | . | 6% | 31%
COc1cc(C#Cc2c(-c3cncn3C)n(C)c3ccc(-c4cc(OC)c(OC)c(OC)c4)cc23)cc(OC)c1 | -23 | ? | 5% | -26 | . | 1%
CC(=O)O[C@H]1C[C@@H]2CCC3C(CC[C@@]4(C)[C@H]3C[C@H]([N+]3(C)CCCCC3)[C@@H]4OC(C)=O)[C@@]2(C)C[C@@H]1[N+]1(C)CCCCC1 (stereo partly specified) | . | . | 9%[56.1 µM] | . | . | .
COc1cc(C)cc(C(=O)C=Cc2ccccc2)c1O | -2 | 56µM* | . | -5 | . | ?
COc1ccc(NCc2cccn2-c2nnc(N3CCCCC3)s2)cc1OC | . | ? | 3% | . | -29%[57.1 µM] | ?
COc1cccc(/C=N/n2c(COc3ccccc3)n[nH]c2=S)c1O | 0 | 50µM* | . | 2 | -32% | ?
CCC(=O)Nc1cccc2cccnc12 | 8 | 6% | 0% | . | -5% | 67%
